{
  "source": "paper PMC4336329",
  "about": "(PLoS ONE, 2015)",
  "note": "The campaign covered roughly 310,000 compounds. About 2,200 (0.71%) showed an effect of 50% or more. Effects have a minus sign here. The full list was thinned out, with strong results kept by preference.",
  "data": [
    {"molecular_target": "human ether-à-go-go-related gene (hERG) potassium channel (human, UniProt Q12809)", "sequence (Q12809 whole entry, looked up)": "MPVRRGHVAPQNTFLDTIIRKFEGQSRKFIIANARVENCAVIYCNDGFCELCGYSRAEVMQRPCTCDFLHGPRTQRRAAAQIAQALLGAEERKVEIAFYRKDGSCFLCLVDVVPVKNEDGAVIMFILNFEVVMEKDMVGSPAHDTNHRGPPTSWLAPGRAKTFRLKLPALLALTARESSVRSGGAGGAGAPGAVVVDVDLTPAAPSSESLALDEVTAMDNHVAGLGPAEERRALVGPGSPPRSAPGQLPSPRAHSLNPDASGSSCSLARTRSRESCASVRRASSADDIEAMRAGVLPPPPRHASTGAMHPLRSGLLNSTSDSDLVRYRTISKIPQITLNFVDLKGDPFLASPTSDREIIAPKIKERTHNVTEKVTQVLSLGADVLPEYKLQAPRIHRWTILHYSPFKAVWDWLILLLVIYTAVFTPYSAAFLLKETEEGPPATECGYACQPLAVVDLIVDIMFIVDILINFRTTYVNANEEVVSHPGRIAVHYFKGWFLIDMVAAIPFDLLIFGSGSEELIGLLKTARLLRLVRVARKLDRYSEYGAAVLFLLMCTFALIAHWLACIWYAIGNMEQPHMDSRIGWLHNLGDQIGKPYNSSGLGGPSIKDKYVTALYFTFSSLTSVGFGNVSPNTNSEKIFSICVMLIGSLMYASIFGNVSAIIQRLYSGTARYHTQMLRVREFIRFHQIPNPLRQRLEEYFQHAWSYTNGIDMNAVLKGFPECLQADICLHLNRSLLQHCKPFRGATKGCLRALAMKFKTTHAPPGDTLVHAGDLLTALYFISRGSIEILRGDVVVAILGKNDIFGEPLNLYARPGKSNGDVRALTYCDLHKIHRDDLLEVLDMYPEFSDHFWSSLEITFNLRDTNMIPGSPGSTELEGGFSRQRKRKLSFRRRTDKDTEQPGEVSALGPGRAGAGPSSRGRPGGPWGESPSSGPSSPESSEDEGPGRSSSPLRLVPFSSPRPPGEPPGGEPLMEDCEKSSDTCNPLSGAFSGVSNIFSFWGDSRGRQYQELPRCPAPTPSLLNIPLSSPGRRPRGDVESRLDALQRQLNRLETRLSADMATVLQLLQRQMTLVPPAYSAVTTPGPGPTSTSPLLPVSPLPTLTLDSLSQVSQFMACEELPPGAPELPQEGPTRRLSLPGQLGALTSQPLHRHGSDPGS", "assay": "primary screen, population patch clamp on CHO cells stably expressing hERG; higher = less effect of the substance", "units": {"hERG current change (%, negative = inhibition) at 1uM": "%"}, "values": [
      {"smiles": "O=C(NCc1ccccn1)/C(=N/O)c1ccccc1", "hERG current change (%, negative = inhibition) at 1uM": 9.34},
      {"smiles": "COc1cc(/C=C2/SC(=S)N(CC(=O)O)C2=O)ccc1OC(=O)c1ccco1", "hERG current change (%, negative = inhibition) at 1uM": 7.62},
      {"smiles": "N=c1c2c(ncn1Cc1ccco1)Oc1c(ccc3ccccc13)C2c1ccccc1", "note": "(stereo not drawn)", "hERG current change (%, negative = inhibition) at 1uM": 1.59},
      {"smiles": "O=C(OCC(=O)N1CCCC1=O)c1ccc(F)c(S(=O)(=O)N2CCOCC2)c1", "hERG current change (%, negative = inhibition) at 1uM": -4.67},
      {"smiles": "Cc1ccc2cc(CN(Cc3ccco3)C(=O)C3CCCCC3)c(=O)[nH]c2c1C", "hERG current change (%, negative = inhibition) at 1uM": 6.2},
      {"smiles": "CCCN1CCC[C@@H]2Cc3nc(N)ncc3C[C@H]21.Cl", "hERG current change (%, negative = inhibition) at 1uM": 8.86},
      {"smiles": "Cc1cc([N+](=O)[O-])nn1CC(=O)NNC(=S)Nc1ccc([N+](=O)[O-])cc1", "hERG current change (%, negative = inhibition) at 1uM": 11.8},
      {"smiles": "O=C(CN1CCN(Cc2ccccc2)CC1)NC(=O)NC1CCCCC1", "hERG current change (%, negative = inhibition) at 1uM": -16.1},
      {"smiles": "CC(C)C(Sc1nc(-c2ccccc2)cc(-c2ccccc2)c1C#N)C(=O)O", "note": "(stereo not drawn)", "hERG current change (%, negative = inhibition) at 1uM": 9.23},
      {"smiles": "COc1ccc(/C=N/N2CCN(C3c4ccccc4-c4ccccc43)CC2)cc1OC", "hERG current change (%, negative = inhibition) at 1uM": 12.9},
      {"smiles": "COCCCn1c(=N)c(C(=O)NC2CCCCC2)cc2c(=O)n3ccccc3nc21", "hERG current change (%, negative = inhibition) at 1uM": -81.6},
      {"smiles": "COc1ccc(C(=O)CSc2nnc(-c3cc4ccccc4cc3O)n2Cc2ccco2)cc1", "hERG current change (%, negative = inhibition) at 1uM": -16.2},
      {"smiles": "O=C(CSc1nnc(NC(=O)c2ccc(F)cc2F)s1)NC1CC1", "hERG current change (%, negative = inhibition) at 1uM": 14.9},
      {"smiles": "O=C(CSc1nc2ccccc2c(=O)n1CCCO)NCc1ccccc1", "hERG current change (%, negative = inhibition) at 1uM": -4.26},
      {"smiles": "C[n+]1c2n(c3ccccc31)N=C(c1ccc(Cl)cc1)CS2.[Br-]", "hERG current change (%, negative = inhibition) at 1uM": -51.9},
      {"smiles": "CCCCCCSc1nnc(N)s1", "hERG current change (%, negative = inhibition) at 1uM": 7.6},
      {"smiles": "Cc1sc2ncnc(NC3CCN(Cc4ccccc4)CC3)c2c1C", "hERG current change (%, negative = inhibition) at 1uM": -56.9},
      {"smiles": "COc1ccccc1C(=O)Nc1ccnn1C1CCN(C)CC1", "hERG current change (%, negative = inhibition) at 1uM": 4.47},
      {"smiles": "CN(C)/N=C/C=C1\\CCC/C(=C/c2cccs2)C1=O", "hERG current change (%, negative = inhibition) at 1uM": 7.9},
      {"smiles": "CCOC(=O)N1CCN(c2ncnc3c2oc2nc(C(C)C)c4c(c23)CCC4)CC1", "hERG current change (%, negative = inhibition) at 1uM": 6.16},
      {"smiles": "[O-][n+]1onc2c3cc(-c4ccccc4)nnc3ccc21", "hERG current change (%, negative = inhibition) at 1uM": 1.69},
      {"smiles": "C=CCOc1ccccc1CNCCc1ccc(S(N)(=O)=O)cc1.Cl", "hERG current change (%, negative = inhibition) at 1uM": -6.97},
      {"smiles": "Cc1ccc(S(=O)(=O)NCC2CCC(C(=O)NCCCN3CCCC3=O)CC2)cc1", "note": "(stereo not drawn)", "hERG current change (%, negative = inhibition) at 1uM": 11.2},
      {"smiles": "Cc1cccn2c(=O)c3cc(C(N)=S)c(=N)n(CCCOC(C)C)c3nc12", "hERG current change (%, negative = inhibition) at 1uM": -77.8},
      {"smiles": "CC(C)CC(=O)Nc1ccc2oc(-c3cccnc3)nc2c1", "hERG current change (%, negative = inhibition) at 1uM": 15.3},
      {"smiles": "O=C(O)CCCN1C(=O)NC2NC(=O)NC21", "note": "(stereo not drawn)", "hERG current change (%, negative = inhibition) at 1uM": 10.2},
      {"smiles": "CCOC(=O)COc1c(-c2ccc(OC)cc2)oc2ccccc2c1=O", "hERG current change (%, negative = inhibition) at 1uM": 9.81},
      {"smiles": "COc1ccc([N+](=O)[O-])cc1N(CC(=O)Nc1ccccc1C(=O)N1CCOCC1)S(C)(=O)=O", "hERG current change (%, negative = inhibition) at 1uM": 4.57},
      {"smiles": "CN1CCN(c2ccccc2NC(=O)c2cc(Br)ccc2Cl)CC1", "hERG current change (%, negative = inhibition) at 1uM": -53.1},
      {"smiles": "Nc1cccc(Oc2ccc([N+](=O)[O-])cc2)c1", "hERG current change (%, negative = inhibition) at 1uM": 7.1},
      {"smiles": "CC(=O)Nc1ccc(OC(=O)c2cc3cc(Br)cc(Br)c3oc2=O)cc1", "hERG current change (%, negative = inhibition) at 1uM": 5.16},
      {"smiles": "O=C(CN1CCN(C(=O)C2COc3ccccc3O2)CC1)Nc1ccccc1", "note": "(stereo not drawn)", "hERG current change (%, negative = inhibition) at 1uM": -22.5},
      {"smiles": "COc1ccc(C(CCNCc2ccccc2)c2ccc(F)cc2)cc1", "note": "(stereo not drawn)", "hERG current change (%, negative = inhibition) at 1uM": -17.7},
      {"smiles": "COc1ccc([N+](=O)[O-])cc1N(CC(=O)N1CCCC1)S(C)(=O)=O", "hERG current change (%, negative = inhibition) at 1uM": 10.2},
      {"smiles": "CCCCN(C)C(=O)C1CCN(CCCc2ccccc2)CC1.O=C(O)C(=O)O", "hERG current change (%, negative = inhibition) at 1uM": -73.6},
      {"smiles": "Cc1nnc(NCc2n[nH]c(=O)c3ccccc23)c2ccccc12", "hERG current change (%, negative = inhibition) at 1uM": 9.65},
      {"smiles": "COc1ccc(C(C(O)C(=O)c2c[nH]c3ccccc23)N2CCN(c3ccc(OC)cc3)CC2)cc1", "note": "(stereo not drawn)", "hERG current change (%, negative = inhibition) at 1uM": 2.28},
      {"smiles": "Cc1ccc2nc3c(cc(C(=O)NCCc4ccccc4)c(=N)n3CCCN3CCOCC3)c(=O)n2c1", "hERG current change (%, negative = inhibition) at 1uM": -77.5},
      {"smiles": "CCOC(=O)N1CCN(CC(=O)Nc2ccc(OC)cc2)CC1", "hERG current change (%, negative = inhibition) at 1uM": 9.1},
      {"smiles": "O=C(c1ccc(Cl)s1)N1CCCC(N2CCN(c3ccc(F)cc3)CC2)C1", "note": "(stereo not drawn)", "hERG current change (%, negative = inhibition) at 1uM": -63.2},
      {"smiles": "CC1CCCC(N2CCN(C(=O)c3ccc(F)cc3)CC2)C1", "note": "(stereo not drawn)", "hERG current change (%, negative = inhibition) at 1uM": -25},
      {"smiles": "CN(C)c1ccc(NC(=O)CSc2nc3ccccc3c(=O)n2CC2CCCO2)cc1", "note": "(stereo not drawn)", "hERG current change (%, negative = inhibition) at 1uM": 17.3}
    ]}
  ]
}
